Compound activity deposited in PubChem BioAssay by National Center for Advancing Translational Sciences (NCATS).
PI5P4K alpha inh – blocks human PI5P4K alpha kinase activity; P48426; PI5P4Kalpha enzyme, ADP-Glo luminescence, 60 min; hits give low values; max response, %; 330,000 tested, 1.2% active; AID 652105; active = max response of -50% or lower; inconclusive = between -30% and -50%; inactive = -30% or higher; also: value at the top dose of about 77 µM; % is scaled to controls: 0 for no effect and ±100 for the full control effect
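PI5P4Kalpha ADP-Glo assay; 5 microM ATP final; 60 min RT reaction; HEPES pH 7.4/EGTA/CHAPS, 5% DMSO; controls lacking substrate or enzyme; luminescent end-point.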
WRN inhibitor – inhibitors of human WRN helicase | Q14191 | WRN helicase unwinding, fluorescent forked duplex, kinetic | Potency, µM (series often up to 114 µM), without a hit: top-dose activity change, negative = inhibition, most hits filed as inhibitors | 360,000 tested, 0.46% active | AID 651768; also: potency is read from the fitted curve at half-maximal effect; % is scaled to controls: 0 for no effect and ±100 for the full control effect; nearly all actives have a fitted effect of over 55% in size
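WRN at 20 nM final was preincubated with compound for 15 min at room temperature; reaction started with 100 nM forked duplex oligonucleotide carrying fluorophore and quencher plus 2 mM ATP (final). Unwinding followed kinetically by red fluorescence (ex 525/em 598 nm).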
POLB inh – blocks human DNA polymerase beta activity. P06746. Pol beta primer extension/strand displacement, fluorescence kinetic. Potency, µM (doses to about 114 µM), inactives show top-dose activity change, negative = inhibition, actives largely listed as inhibitors. 340,000 tested, 1.3% active; also: potency is read from the fitted curve at half-maximal effect; % is scaled to controls: 0 for no effect and ±100 for the full control effect
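Pol beta (10 nM) and compounds were preincubated 15 min at room temperature, then 50 nM substrate (final) started primer extension/strand displacement. Reads were taken at 0 and 10 min; concentration-response data were fitted to a four-parameter Hill equation.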
Pol kappa inh-1 – DNA polymerase kappa (human) inhibition. purified Pol kappa, fluorescent DNA synthesis assay, 10 min. Q9UBT6. Potency, µM (doses to about 107 µM), for the others: at the top dose activity, negative = inhibition, hits mostly inhibitors. 400,000 tested, 0.53% active; also: potency is read from the fitted curve at half-maximal effect; % is scaled to controls: 0 for no effect and ±100 for the full control effect
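Here, compound and 10 nM enzyme are combined for 15 min at room temperature; adding 50 nM substrate (final) starts DNA synthesis, tracked by fluorescence at 0 and 10 min against buffer-only wells.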
Pol iota inh – DNA polymerase iota (human) inhibition | Pol iota fluorescent replication assay, 10 min | Potency, µM (titrated, usually from 115 µM), without a hit: top-dose activity, negative = inhibition, actives largely listed as inhibitors | Q9UNA4 | 390,000 tested, 1% active; also: potency is read from the fitted curve at half-maximal effect
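Pol iota at 10 nM preincubated 15 min with compounds at room temperature; reaction started with fluorescent substrate, 50 nM final. Fluorescence read kinetically at 0 and 10 min; buffer-only wells as negative control.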
Pol eta inh-1 – DNA polymerase eta (human) inhibition; recombinant Pol eta, fluorescent DNA replication assay; 390,000 tested, 1.2% active; Potency, µM (titrated, usually from 114 µM), for the others: top-dose activity change, negative = inhibition, actives largely listed as inhibitors; Q9Y253; also: potency is read from the fitted curve at half-maximal effect; % is scaled to controls: 0 for no effect and ±100 for the full control effect
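Fluorescent replication assay: 50 nM final substrate added after a 15 min room-temperature compound preincubation with 10 nM enzyme. Signal taken at 0 min and again at 10 min.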
Pol kappa inh-2 – Pol kappa (human) inhibition, cherry-pick confirmation | shares compounds with Pol eta inh-1 | purified Pol-kappa, fluorescent strand-displacement substrate | Potency, µM, hits mostly inhibitors | 920 tested, 76% active; also: potency is read from the fitted curve at half-maximal effect
Pol eta inh-2 – confirmation of human DNA polymerase eta inhibitors; shares compounds with Pol eta inh-1; Pol eta primer extension, TAMRA/BHQ fluorescence, 10 min; Potency, µM, hits mostly inhibitors; 2,600 tested, 64% active; also: potency is read from the fitted curve at half-maximal effect
An asterisk follows results filed as active; ? = inconclusive; nt = not tested or not shown; ! = not confirmed by another sample; [ ] = remark or other dose. Most compounds without a hit are left out; they make up all but 2.8% or so of the library. Unless noted, calls follow the shape of the dose curve; as a rule, active = well fitted curve in the direction sought with a large enough effect; inconclusive = small, poorly fitted or top-dose-only effect, or another doubt; inactive = no such curve, though single readings can be large; an effect the other way counts as inactive or inconclusive.

SMILES	PI5P4K alpha inh	WRN inhibitor	POLB inh	Pol kappa inh-1	Pol iota inh	Pol eta inh-1	Pol kappa inh-2	Pol eta inh-2
O=C(O)c1ccc(Cn2cc(/C=C\[N+](=O)[O-])c3ccccc32)o1	-8	?	?	?	8.9µM*	22µM*	nt	76*
O=C(O)C1Cc2ccccc2CN1C(=O)COc1ccc(Br)cc1 (stereo not given)	2	-19%	32µM*	79µM*	?	10µM*	nt	27*
COc1ccc(OC(C)C(=O)NCc2nc(-c3ccc(Cl)cc3)no2)cc1 (stereo not given)	nt	nt	-1%	?	?	-11%	nt	nt
CCOC(=O)CSc1nc2c(sc(=S)n2-c2ccccc2OC)c(=O)n1-c1ccccc1OC	-6	-17%	19%	-8%	133%	-25%	nt	nt
O=C(/C=C/c1ccco1)N1CCN(c2ncccn2)CC1	2	-25%[57.1 µM]	?	-13%	3%	?	nt	nt
CC(=O)N/N=C/c1ccc([N+](=O)[O-])o1	nt	nt	nt	-8%[19.4 µM]	nt	nt	nt	nt
COc1ccc(NC(=O)c2ccccc2NS(=O)(=O)c2ccc(C)cc2)c([N+](=O)[O-])c1	-2	-4%	24%	-20%	-16%	-18%	nt	nt
COc1ccc(-n2c(C)cc(/C=C3\C(=N)N4N=C(CC(=O)N5CCOCC5)SC4=NC3=O)c2C)c(OC)c1	-18	-23%	?	?	45µM*	40µM*	nt	?
COc1ccccc1Nc1c2c(nc3ccc(NC(=O)/C=C/c4cccc(OC)c4OC)cc13)CCCC2	nt	nt	-22%	?	-15%	7%	0.84*	nt
CCN(CC)c1ccc(NC(=O)CSc2ccsc2[N+](=O)[O-])c(C)c1	?	?	25µM*	?	?	45µM*	60*	?
O=C1c2ccccc2C(=O)c2c(O)c(O)cc(O)c21	-106*	249%	nt	50µM*	79µM*	32µM*	75*	43*
CC(=O)Oc1ccc2c(=O)c(Oc3ccccc3)coc2c1OC(C)=O	-27	?	10µM*	14µM*	13µM*	6.3µM*	nt	?
CCOc1cc(/C=C2\N=C(SC)SC2=O)cc([N+](=O)[O-])c1OC(C)=O	?	?	22µM*	45µM*	?	?	84*	nt
O=[N+]([O-])c1ccc(Cl)c2c1C1C=CCC1C(c1ccccn1)N2 (stereo not given)	-16	?	35µM*	?	?	50µM*	nt	?
COc1ccc(Nc2c3c(nc4ccc(NC(=O)/C=C/c5cccc(OC)c5OC)cc24)CCCC3)cc1OC	nt	nt	?	13µM*	?	-7%	3.4*	nt
O=C(Nc1ccc(S(=O)(=O)Nc2ncccn2)cc1)c1ccc2ncsc2c1	?	-4%	?	-26%	?	40µM*	nt	76*
Cc1nn(-c2ccccc2)c2nc(C3CC3)cc(C(=O)Nc3ccc(F)cc3)c12	nt	nt	-1%	12%	-8%	-14%	nt	nt
COc1cc(N(C(C)=O)c2ccc(O)c(C(=O)O)c2)c2ncccc2c1	?	-7%[11.6 µM]	nt	nt	nt	50µM*	nt	85*
Cc1ccc(N2NC(=O)/C(=C/c3ccc(-c4ccc(Cl)c(C(=O)O)c4)o3)C2=O)cc1C	-17	-19%[11.6 µM]	-2%	-44%	?	?	?	nt
O=c1nc2s/c(=C\c3ccc(-c4ccccc4[N+](=O)[O-])o3)c(=O)n2nc1-c1ccccc1	?	14µM*	5µM*	-3%	7%	?	nt	76*
CCOc1ccccc1NC(=O)CSc1nc2ccccc2c2nc(CCn3cncc3C)nn12	nt	nt	?	-12%[60.1 µM]	?	-24%	nt	nt
